Compound activity from PubChem BioAssay.
Most compounds without a hit are left out; they make up all but 4% or so of the library.
TROY signal inh = inhibitors of TROY-driven NF-kB signaling, primary screen, Q293 LMP1-TROYcd cells, NF-kB luciferase, uHTS | Q293 LMP1-TROYcd NF-kB luciferase reporter, 4 h | inhibition, % at 10 µM | 360,000 tested, 0.98% active | AID 1347056, 2019;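 active = compounds whose plate-normalised and pattern-corrected inhibition of the luciferase reporter signal at the single screening dose is 50% or more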
HIF-2a block = HIF-2a reporter inhibitors, primary screen, luminescence, 786-0 RCC cells | 786-0 RCC cells HIF-2a reporter, luciferase luminescence, overnight | inhibition, % at 18.8 µM | 360,000 tested, 0.72% active;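 active = inhibition of the luminescence signal of 40% or more relative to plate controls, in a single-dose primary screen at 18.75 µM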
Peg3 promoter = Peg3 promoter-driven luciferase inhibitors, primary screen, cell-based, HeLa, luciferase luminescence; HeLa PEG-Prom luciferase reporter, overnight; inhibition, % at 20 µM; 360,000 tested, 1.7% active; AID 588405, 2011;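 active = inhibition of at least 50% at 20 µM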
TWEAK-Fn14 inh = inhibitors of TWEAK-Fn14 signaling, primary screen, luciferase reporter cells, uHTS; TWEAK-stimulated Fn14 reporter cells, luciferase luminescence, 8 h; inhibition, % at 10 µM; AID 1159606, 2016; 360,000 tested, 2% active; in the data active = inhibition above about 50%
MITF TRPM1 inh = inhibitors of MITF-dependent TRPM1 promoter reporter, primary screen, cell-based, SK-MEL-5, single point, luciferase; SK-MEL-5 TRPM1 promoter luciferase, 24 h; inhibition, % at 12.5 µM; 330,000 tested, 0.83% active; AID 488899, 2010;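 active = mean inhibition across replicates of 60% or more, whatever share of single replicates reaches that level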
EBV LMP1 NFkB = EBV LMP1-driven NF-kappaB luciferase reporter inhibitors, primary screen, cell-based, luminescence, single point. 350,000 tested, 0.69% active. LMP1-induced NF-kappaB luciferase reporter cells. inhibition, % at 12.5 µM; in the data active = inhibition above about 41%
Numbers stand for hits; 0 = inactive; ? = inconclusive; - = no result given.

SMILES	TROY signal inh	HIF-2a block	Peg3 promoter	TWEAK-Fn14 inh	MITF TRPM1 inh	EBV LMP1 NFkB
O=S(=O)(c1cccs1)N1CCN(CC(O)COc2cc(Cl)ccc2Cl)CC1 (stereo not given)	52	0	0	0	0	0
O=C(/C=C/c1ccccc1[N+](=O)[O-])OCC(=O)N1CCN(c2ccccc2)CC1	0	0	0	0	-	0
COc1ccc2c(c1)c1nc3ccccc3nc1n2CC(=O)OC(C)C	0	0	55	0	0	0
OC[C@@H]1CN(Cc2ccc(-c3ccccc3)cc2)C[C@H](n2cnc3c(Nc4ccccc4)ncnc32)O1	0	0	0	92	-	-
COC(=O)c1ccccc1NC(=S)N(Cc1ccc2c(c1)OCO2)Cc1cc2cc(OC)ccc2[nH]c1=O	0	0	0	0	0	0
O=c1c(Br)ccc(Br)cc1Br	0	89.0	95.1	103.8	101.9	0
Cc1cc(/C=C2/NC(=O)N(c3ccccc3)C2=O)c(C)n1C(C)C	0	0	0	60	0	0
CN(C)CCCC1(c2ccc(F)cc2)OCc2cc(C#N)ccc21 (stereo not given)	0	0	0	0	0	54
N#C/C(=C\c1ccc(-c2ccc(F)cc2)o1)C(=O)Nc1nc(-c2cccs2)cs1	0	0	0	0	0	0
C=CCn1c(C)cc(C(=O)COC(=O)[C@@H](NC(=O)c2ccccc2Cl)C(C)C)c1C	0	0	0	54	0	0
CN(C(=O)c1cccc(NC(=O)Cc2ccc(NC(=O)C3CCN(C(=O)C4CC4)CC3)cc2)c1)C1CCCCC1	0	0	0	0	0	0
CCC(C)(C)C1CCc2[nH]nc(C(=O)N/N=C(\C)c3ccco3)c2C1 (stereo not given)	68	0	0	0	0	0
Oc1ccc(Br)cc1-c1nc2cnccn2c1NC1CCCCC1	0	0	0	0	0	0
Cc1ccc(NC(=O)C2(C)CCN2C(=O)Cc2ccc(C(C)C)cc2)cc1 (stereo not given)	0	0	0	0	-	-
Cc1cc(C)c(NS(=O)(=O)c2ccc(NC(=O)c3cccs3)cc2)c(C)c1	51	0	0	0	0	0
N#C/C(=C\c1c(N2CCC(C(N)=O)CC2)nc2ccccn2c1=O)C(=O)NC1CCCCC1	0	0	0	0	0	0
CC(C)(C)C(=O)Nc1nnc(SCC(=O)Nc2ccc3c(c2)OCO3)s1	0	0	0	0	0	46
CN1C[C@@H]2[C@@H]3C(=O)N(Cc4ccccc4)C(=O)[C@@H]3[C@](C)(C1=O)N2C(=O)c1ccc(Br)cc1	0	0	0	0	0	0
O=C(CN1CCC(C(=O)c2ccc(Cl)cc2)CC1)Nc1ccc2c(c1)OCCO2	0	0	0	62	0	0
Cc1ccc(Nc2cc(C)nn2-c2nc(C)cc(C)n2)cc1	0	0	0	0	0	0
Cc1cc(C(=O)COc2cccnc2[N+](=O)[O-])c(C)n1-c1ccccc1	0	74	73	90	68	?
CCOC(=O)N1CCN(C(=O)C2CCN(C(=O)c3ccccc3C)CC2)CC1	0	0	107	0	74	0
CCN(C(=O)COC(=O)CNS(=O)(=O)c1ccc(SC)c([N+](=O)[O-])c1)C1CCCCC1	0	0	0	0	0	0
CCCCCCNC(=O)c1cn(CC)c2cc(N3CCN(C)CC3)c(F)cc2c1=O	0	0	54	0	0	0
O=C(NCCc1ccncc1)Nc1cccc(Cl)c1	0	0	0	0	0	0
SMILES	TROY signal inh	HIF-2a block	Peg3 promoter	TWEAK-Fn14 inh	MITF TRPM1 inh	EBV LMP1 NFkB
COc1ccc2nc(C)cc(SCC(=O)N/N=C/c3ccccc3)c2c1	0	0	0	0	0	0
O=c1ccoc2ccccc12	0	0	0	0	-	-
O=C(O)CCc1ccc(-c2ccccc2)n1NC(=O)c1ccco1	0	0	0	0	0	0
COc1ccc(-c2cnc3c(NC=O)cc(-c4ccccc4OC)cn23)cc1OC	0	0	0	53	-	-
O=C(CC[C@H]1O[C@@H](n2ccc(=O)[nH]c2=O)[C@H](O)[C@@H]1O)NCC(c1ccccc1)c1ccccc1	0	0	0	0	-	-
C/C=C(\CS(=O)(=O)c1ccccc1)S(=O)(=O)c1ccccc1	0	0	0	0	0	0
CCc1ccc(-n2c(SCC(=O)Nc3cc(C)[nH]n3)nc3[nH]ncc3c2=O)cc1	-	0	0	98	0	0
Oc1ccc(C=NNc2nc3ccccc3s2)c(O)c1	0	0	0	59.8	0	0
CC(C)(C)C(=O)c1c(N)[nH]c(C(=O)c2ccccc2)c1-c1ccc(Br)cc1	0	0	-	0	-	-
O=C1c2cccc(-c3ccc(C(F)(F)F)cc3)c2C2CC=CCN12 (stereo not given)	0	0	0	0	-	-
COc1ccc(OCc2cc(C(=O)N3CCCC(O)C3)no2)c2ccccc12 (stereo not given)	0	0	0	0	0	0
Cc1ccc(NS(=O)(=O)c2cccc(C(=O)N/N=C/c3c(C)nn(-c4ccccc4)c3N3CCCC3)c2)c(C)c1	0	0	0	57	0	0
COc1ccc(CC(Cc2ccc(OC)c(OC)c2)NC=O)cc1OC	0	0	0	0	-	0
COc1cccc(-c2nnc(SCCC(=O)O)n2C)c1	0	0	0	0	0	0
CC1(C)CC(NC(=O)c2ccc(Cl)cc2)CC(C)(C)N1	0	0	0	74.5	0	0
O=[N+]([O-])c1ccc(N=Nc2ccc(O)c3ccccc23)cc1	0	0	0	69.4	0	0
COc1ccc(NC(=S)NCc2cccs2)cc1	0	0	0	0	0	57
O=C(Nc1ccc2c(c1)OCO2)c1ccncc1	0	0	0	0	0	0
CCCCn1c(NC(C)=O)c(C#N)c2nc3ccccc3nc21	0	0	0	0	0	0
CN(Cc1ccccc1F)C(=O)CCNC(=O)c1ccc(C(C)(C)C)cc1	0	0	0	0	0	0
Cc1ccccc1NC(=O)C1CCCN1S(=O)(=O)c1ccccc1C(F)(F)F (stereo not given)	0	0	0	0	0	0
Cc1ccc(NC(=O)Nc2nnc(-c3ccncc3)s2)cc1C	0	0	0	82	0	0
Cc1ccn2cc(C(=O)Nc3ccccc3N3CCOCC3)nc2c1	0	0	0	0	0	0
